Screens from PubChem BioAssay.
HP1b binding inh: inhibitors of HP1-beta chromodomain binding to methylated histone tails | P83916 | AlphaScreen HP1-beta / biotin-H3K9me3 peptide binding | Potency, µM (series often up to 114 µM), hits mostly inhibitors | 390,000 compounds, 0.56% hits | AID 540317; note: nearly all actives have a fitted effect of over 70% in size
Target sequence (P83916 whole entry, looked up): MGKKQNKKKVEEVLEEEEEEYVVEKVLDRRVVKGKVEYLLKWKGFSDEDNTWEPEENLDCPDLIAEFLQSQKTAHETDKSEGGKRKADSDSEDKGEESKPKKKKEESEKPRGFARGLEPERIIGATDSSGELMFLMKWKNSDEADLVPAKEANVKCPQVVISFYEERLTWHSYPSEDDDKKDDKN
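AlphaScreen: HP1-beta (50 nM) preformed 30 min with biotin-H3(1-18)K9me3 peptide (50 nM) in PBS pH 7.4, 0.01% Tween-20. Compound added for 30 min at RT, then streptavidin donor/nickel chelate acceptor beads (10 ug/mL) for 30 min.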
BAZ2B inh: inhibitors of human BAZ2B bromodomain | AlphaScreen BAZ2B-H3K14Ac peptide displacement | Q9UIF8 | 360,000 compounds, 4.4% hits | Potency, µM (doses to about 114 µM), most hits filed as inhibitors; note: nearly all actives have a fitted effect of over 60% in size
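AlphaScreen luminescence quantifies BAZ2B engagement of H3K14Ac peptide; the protein and biotinylated peptide are both at 50 nM final, buffer PBS pH 7.4 with 0.01% Tween-20, all steps at room temperature.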
PLK1 PBD block: PLK1 (human) polo-box domain binding inhibition | P53350 | Plk1 PBD binding of FITC phosphopeptide, fluorescence polarization | Potency, µM, most hits filed as inhibitors | 360,000 compounds, 2.8% hits | AID 720504; note: series mostly up to about 57 µM; nearly all actives have a fitted effect of over 65% in size
G9a block: inhibitors of human histone lysine methyltransferase G9a. Potency, µM (highest dose often 102 µM), hits mostly inhibitors. 350,000 compounds, 8.8% hits. G9a H3K9 monomethylation, AlphaScreen, 2 h. Q96KQ7; note: nearly all actives have a fitted effect of over 75% in size
Target sequence (Q96KQ7 913-1193 limits assumed): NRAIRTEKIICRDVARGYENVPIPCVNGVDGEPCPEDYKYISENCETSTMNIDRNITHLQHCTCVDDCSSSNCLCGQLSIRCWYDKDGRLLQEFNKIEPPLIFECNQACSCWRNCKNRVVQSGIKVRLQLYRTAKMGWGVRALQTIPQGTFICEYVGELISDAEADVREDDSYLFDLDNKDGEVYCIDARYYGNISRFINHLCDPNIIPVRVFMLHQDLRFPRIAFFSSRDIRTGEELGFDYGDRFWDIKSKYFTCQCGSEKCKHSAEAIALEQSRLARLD
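Signal arises when biotinylated H3K9 peptide, once monomethylated, bridges streptavidin donor and antibody-captured acceptor beads. Enzyme at 20 nM was preincubated 15 min with test compounds; peptide 500 nM and SAM 20 uM then reacted for 2 h.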
PI5P4K alpha inh: blocks human PI5P4K alpha kinase activity; PI5P4Kalpha enzyme, ADP-Glo luminescence, 60 min; active compounds read low; 330,000 compounds, 1.2% hits; P48426; AID 652105; max response, %; active = max response of -50% or lower; inconclusive = between -30% and -50%; inactive = -30% or higher; note: value at the top dose of about 77 µM
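qHTS, 1536-well: enzyme/substrate mix, compound by pin tool, 5 microM ATP final; RT 60 min; ADP-Glo reagents 1 (45 min) then 2 (30 min); luminescence.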
JMJD2A Tudor: JMJD2A Tudor domain (human) inhibition; O75164; AlphaScreen JMJD2A-Tudor / H3K4me3 peptide binding; Potency, µM (top dose mostly 114 µM), most hits filed as inhibitors; 390,000 compounds, 4.4% hits; note: nearly all actives have a fitted effect of over 50% in size
Numbers stand for hits; 0 = inactive; ? = inconclusive; - = no result given; [ ] = another dose, or the depositor's remark. This is a sample that favours compounds with a hit; in the whole collection about 12% have one here. Unless noted, calls come from the whole dose curve; as a rule, active = well fitted curve in the direction sought with a large enough effect; inconclusive = small, poorly fitted or top-dose-only effect, or another doubt; inactive = no such curve, though single readings can be large; an effect the other way counts as inactive or inconclusive.

SMILES | HP1b binding inh | BAZ2B inh | PLK1 PBD block | G9a block | PI5P4K alpha inh | JMJD2A Tudor
O=C(NC(=S)NCc1cccnc1)c1ccccc1F | 0 | 0 | 0 | ? | 0 | 0
CNC(=O)c1nc(C)n(-c2ccc([N+](=O)[O-])cc2)n1 | 0 | 0 | 0 | 0 | 0 | 0
Cc1cccc(NC(=O)CSCC(=O)Nc2ccc(S(=O)(=O)N3CCCCC3)cc2)c1 | 0 | 0 | 0 | 32µM | 0 | 0
Cc1ccc(C(=O)N2CCCCC2CCN2CCCCC2)cc1 (stereo unspecified) | 0 | 0 | - | 0 | - | 0
CN(C)S(=O)(=O)c1cccc(NC(=O)CSc2nc3ccccc3n2-c2ccccc2)c1 | 0 | 0 | 0 | 79.4µM | 0 | 0
O=C(NCc1ccc(Cl)cc1)C1CCN(c2ncnc3c2nc2n3CCCCC2)CC1 | 0 | 0 | - | 0 | - | 0
CCOc1cc2nc(-c3ccc(OC)c(OC)c3)nc(N3CCOCC3)c2cc1OC | 0 | 56µM | 0 | 0[2.33 µM] | 0 | 0
N#Cc1c(NC(=O)CSc2nc(N)cc(=O)[nH]2)sc2c1CCCCCC2 | 0 | 0 | 0 | 45µM | - | 0
CCC1CCCCN1C(=O)CSc1nc(-c2ccc(OC)cc2)cc(C(F)(F)F)n1 (stereo unspecified) | 0 | 0 | - | 0 | - | 0
Cc1nn(C(C)(C)C)c(OC(=O)C(C)(C)C)c1Sc1ccccc1 | 0 | 0 | - | 0 | - | 0
COc1ccc(C(=O)Nc2ccc(/C(C)=N/NC(=O)c3ccncc3)cc2)cc1 | - | 50µM | - | 22µM | - | -
S=C(Nc1cccnc1)NC1CC2CCC1C2 (stereo unspecified) | 0 | 71µM | 0 | - | 0 | 0
CCOC(=O)c1cnn2c(N)c(C#N)cnc12 | 0 | ? | 0 | 45µM | 0 | ?
COCc1nnc(NC(=O)c2ccc(S(=O)(=O)N3CCCCCC3)cc2)o1 | 0 | ? | 0 | 0 | 0 | 79µM
N#CC1(NC(=O)COC(=O)c2cc(O)c3ccccc3c2O)CCCCC1 | ? | 50µM | 6.7µM | 4.5µM | ? | 25µM
Cc1ccc2nc3[nH]c(=O)[nH]c(=O)c3c(N)c2c1 | 0 | - | 0 | - | 0 | 0
COc1ccc(NS(=O)(=O)c2cc(OC)ccc2NC(=O)c2cc(C)oc2C)cc1 | 0 | 0 | 0 | 79µM | 0 | ?
CCN(CC)S(=O)(=O)c1cccc(C(=O)NC2=NCCS2)c1 | 0 | 0 | 0 | 50µM | 0 | 0
Cc1cccc(OCC(=O)Nc2nc(-c3ccncc3)cs2)c1 | 0 | 0 | 0 | 0[12.7 µM] | 0 | 0
CCN1C(=O)/C(=C/C=C2\N(CC)c3cc(S(=O)(=O)N(C)C)ccc3N2c2ccccc2)SC1=S | 0 | 8.9µM | 0 | ? | 0 | 0[11.4 µM]
Cc1ccc2cc3cc(C(=O)NCCCN4CCCC4)oc3nc2c1 | 0 | 0 | ? | 79µM | 0 | ?
Cc1nc(N2CCN(C)CC2)c2sc(=S)n(-c3ccccc3)c2n1 | 0 | 0 | 0 | 40µM | 0 | 0
O=C(NCCO)c1cccc2c1C(=O)c1ccccc1-2 | 0 | 0 | 0 | ? | 0 | 0
O=C(O)c1ccc(/C=N/NC(=O)c2ccc(CN3c4cccc5cccc(c45)S3(=O)=O)cc2)cc1 | 0 | 50µM | 34µM | 0 | -54 | ?
CC(C(=O)NC1C=CS(=O)(=O)C1)N1C(=O)/C(=C\c2ccccc2)SC1=S (stereo unspecified) | 0 | ? | ? | - | 0 | 0
SMILES | HP1b binding inh | BAZ2B inh | PLK1 PBD block | G9a block | PI5P4K alpha inh | JMJD2A Tudor
COc1ccccc1C(=O)Nc1ccc(NC(=O)C2CCCCC2)nc1 | 0 | 0 | 0 | 0 | 0 | 0
CC(=NNC(=O)CSCC(=O)NN=C(C)c1ccccc1)c1ccccc1 | 0 | - | 0 | - | 0 | 0
CS(=O)(=O)N1CCc2cc(S(=O)(=O)NCc3ccccc3Cl)ccc21 | 0 | 0 | - | 0 | - | ?
CCOc1ccc(CNC(=O)C2CCN(c3nnc(-n4c(C)ccc4C)s3)CC2)cc1 | 0 | 0 | - | 0 | - | 0
COCCOC(=O)/C(C#N)=C/c1cn(Cc2ccccc2)nc1-c1cccnc1 | 0 | 79µM | 27µM | ? | 0 | 35µM
COC(=O)c1ccc2c(c1)C(C)(C)C(/C=C/c1ccc(OC)c(OC)c1OC)=[N+]2C | 0 | ? | ? | 0[0.0925 µM] | 0 | 56µM
O=C(O)c1ccc(N2C(=O)CC(N3C(=O)/C(=C/c4ccc(Cl)cc4)SC3=S)C2=O)cc1 (stereo unspecified) | 0 | ? | 26.7µM | ? | -63.6 | ?
CCCCCCC(=O)Nc1nc(C)c(-c2csc(Nc3cc(OC)ccc3OC)n2)s1 | 0 | ? | 0 | ? | 0 | 50.1µM
CC1=C(C(=O)N2CCOCC2)CC(CC(=O)NCc2ccco2)C(=O)N1CCC1=CCCCC1 (stereo unspecified) | - | - | 0 | - | 0 | -
COc1cc(/C=N\NC(=O)C(C)(C)O)ccc1OC/C=C/c1ccccc1 | 0 | 0 | 0 | 0 | 0 | 0
CCc1ccc(N2CC(C(=O)OCC(=O)Nc3ccc(C(C)=O)cc3)CC2=O)cc1 (stereo unspecified) | 0 | 0 | 0 | 0 | 0 | ?
